Assay outcomes: PubChem, National Center for Advancing Translational Sciences (NCATS)
Six1-Eya2 inh = qHTS Assay for Inhibitors of the Six1/Eya2 Interaction; Homeobox protein SIX1 (Homo sapiens) + Protein phosphatase EYA2 (Homo sapiens), …; 0.56% of 360,000 active; activity change, % (test concentration not listed); AlphaScreen GST-Six1/His-Eya2 binding, biochemical; hits give low values; in the data active = activity change below about -65%; inconclusive = mostly about -30% to -63%; also: % is scaled to controls: 0 for no effect and ±100 for the full control effect
Target sequence (O00167 whole entry, looked up): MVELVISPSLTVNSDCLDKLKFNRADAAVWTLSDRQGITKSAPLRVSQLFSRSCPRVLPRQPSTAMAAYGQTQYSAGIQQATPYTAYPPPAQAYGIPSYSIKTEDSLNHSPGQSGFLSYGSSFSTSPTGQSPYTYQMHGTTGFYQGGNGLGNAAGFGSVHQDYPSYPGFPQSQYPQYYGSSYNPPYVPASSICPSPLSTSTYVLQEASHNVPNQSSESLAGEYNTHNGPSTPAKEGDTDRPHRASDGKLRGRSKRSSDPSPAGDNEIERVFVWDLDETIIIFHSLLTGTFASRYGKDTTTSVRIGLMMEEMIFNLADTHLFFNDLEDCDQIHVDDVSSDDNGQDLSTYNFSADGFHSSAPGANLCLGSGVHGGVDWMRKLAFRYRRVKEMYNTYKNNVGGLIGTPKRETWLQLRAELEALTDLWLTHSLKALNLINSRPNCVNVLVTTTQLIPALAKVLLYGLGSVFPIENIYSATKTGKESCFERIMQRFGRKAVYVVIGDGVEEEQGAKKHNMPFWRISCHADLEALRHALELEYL
Target sequence (Q15475 whole entry, looked up): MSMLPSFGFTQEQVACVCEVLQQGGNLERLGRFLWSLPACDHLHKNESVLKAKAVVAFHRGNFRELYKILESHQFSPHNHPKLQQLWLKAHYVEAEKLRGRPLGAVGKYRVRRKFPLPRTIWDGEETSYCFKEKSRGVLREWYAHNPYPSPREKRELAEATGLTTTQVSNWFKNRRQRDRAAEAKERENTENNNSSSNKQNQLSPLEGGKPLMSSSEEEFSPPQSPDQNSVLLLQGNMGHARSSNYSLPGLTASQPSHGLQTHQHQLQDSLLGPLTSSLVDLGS
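Compounds are tested against tagged Six1 and Eya2 proteins bridged by glutathione donor and nickel acceptor beads; after a one-hour incubation at 37 °C without light, AlphaScreen emission is recorded.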
CtBP-E1A blk = qHTS Assay for Inhibitors of the CtBP/E1A Interaction; CtBP / adenovirus E1A interaction (AlphaScreen); AlphaScreen GST-E1A/His-CtBP binding, 1536-well; hits give low values; activity change, % (test concentration not listed); 0.49% of 340,000 active; AID 651724, 2012; in the data active = activity change below about -65%; inconclusive = mostly about -30% to -63%; also: % is scaled to controls: 0 for no effect and ±100 for the full control effect
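GST-E1A and His-tagged CtBP (125 nM each as 5X stock) were preincubated with pin-transferred compound for 2 h at 37 °C in the dark, then glutathione donor and nickel acceptor beads were added for 1 h before AlphaScreen reading.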
TGFb inhibitor = qHTS for Inhibitors of TGF-b. Potency, µM (series often up to 46.1 µM), inactives show top-dose activity, negative = inhibition, actives largely listed as inhibitors. AID 588855, 2011. HepG2 CAGA-GFP TGF-b/SMAD3 reporter, GFP fluorescence, 18 h; TGF-beta stimulated, 500 pg/mL final. 1.2% of 410,000 active; also: potency is read from the fitted curve at half-maximal effect; % is scaled to controls: 0 for no effect and ±100 for the full control effect; nearly all actives have a fitted effect of over 65% in size
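Smad-responsive CAGA-GFP expression was quantified in HEPG2 cells exposed to compounds and 500 pg/mL final TGF-beta for 18 h at 37 degrees C; unstimulated wells defined full inhibition.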
ATXN viability = Viability Counterscreen for Primary qHTS for Inhibitors of ATXN expression | S2 cells (HEK-293 line with an ATXN2-luciferase reporter) viability, CellTiter-Fluor protease fluorescence, 24 h | Potency, µM (highest dose often 56.7 µM), hits mostly cytotoxic | 0.49% of 400,000 active | AID 651635, 2014; also: potency is read from the fitted curve at half-maximal effect; nearly all actives have a fitted effect of over 40% in size
ATXN2 expr inh = Primary qHTS for Inhibitors of ATXN expression | Potency, µM (top dose mostly 57 µM), for inactives: top-dose activity change, negative = inhibition, usual class: inhibitors | HEK-293 ATXN2-luciferase reporter, luminescence, 24 h | 0.72% of 360,000 active; also: potency is read from the fitted curve at half-maximal effect; % is scaled to controls: 0 for no effect and ±100 for the full control effect; nearly all actives have a fitted effect of over 55% in size
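ATXN2-luciferase reporter cells (luciferase flanked by upstream and downstream ATXN2 gene portions) were treated 24 h at 37 °C with compounds at up to 57 uM. SteadyGlo luminescence gave expression; GF-AFC fluorescence gave viability.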
HepG2 tox-1 = qHTS for Inhibitors of TGF-b: Cytotox Counterscreen. AID 588856, 2011. HepG2 CAGA-GFP viability, ATP luminescence, 18 h. 0.76% of 410,000 active. Potency, µM (highest dose often 46.1 µM), inactives show at the top dose activity change, negative = cytotoxicity, most hits filed as cytotoxic; also: potency is read from the fitted curve at half-maximal effect
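HepG2 CAGA-GFP cells (1000/well, DMEM with 1% FBS) received compound, then TGF-beta at 500 pg/mL final, and were incubated 18 hours at 37 degrees C. Viability was read by CellTiter-Glo luminescence. Media-only wells were set as complete cell-killing and DMSO as no toxicity.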
TGFb confirm = qHTS for Inhibitors of TGF-b: Confirmation of Cherry Picks. Potency, µM (top dose mostly 46.1 µM), for the others: top-dose activity, negative = inhibition, most hits filed as inhibitors. 63% of 1,600 active. HepG2 CAGA-GFP TGF-b reporter, GFP fluorescence, 18 h; cells stimulated with TGF-beta, 500 pg/mL. shares compounds with TGFb inhibitor; also: potency is read from the fitted curve at half-maximal effect; % is scaled to controls: 0 for no effect and ±100 for the full control effect; nearly all actives have a fitted effect of over 65% in size
HepG2 tox-2 = qHTS for Inhibitors of TGF-b: Cytotox Counterscreen for Cherry Picks. shares compounds with TGFb inhibitor. Potency, µM (doses to about 46.1 µM), for inactives: at the top dose activity, negative = cytotoxicity, usual class: inhibitors. HepG2 CAGA-GFP viability, ATP luminescence, 18 h; cells stimulated with TGF-beta, 500 pg/mL. 27% of 1,600 active; also: potency is read from the fitted curve at half-maximal effect; % is scaled to controls: 0 for no effect and ±100 for the full control effect; nearly all actives have a fitted effect of over 70% in size
CCL64 TGFb inh = qHTS for Inhibitors of TGF-b: CCL64 Cells Orthogonal Assay for Cherry Picks; shares compounds with TGFb inhibitor; CCL64 CAGA-GFP reporter, TGF-b stimulated, GFP fluorescence, 18 h; Potency, µM (titrated, usually from 46.1 µM), for the others: at the top dose activity, negative = inhibition, actives largely listed as inhibitors; 41% of 1,600 active; also: potency is read from the fitted curve at half-maximal effect; nearly all actives have a fitted effect of over 65% in size
TGFb COP inh = qHTS for Inhibitors of TGF-b: Hit Validation in HepG2 Cells using COP promoter. 3% of 1,600 active. shares compounds with TGFb inhibitor. Potency, µM (highest dose often 46.1 µM), inactives show top-dose activity, negative = inhibition, hits mostly inhibitors. HepG2 COP-GFP TGF-b reporter, GFP fluorescence, 18 h; cells stimulated by added recombinant TGF-beta. AID 720537, 2013; also: potency is read from the fitted curve at half-maximal effect; nearly all actives have a fitted effect of over 70% in size
The depositor's hits bear a star; i = inactive; ? = inconclusive; / = no result given. An excerpt weighted towards active compounds, which were near 2.8% of everything screened. Unless noted, calls follow the shape of the dose curve; as a rule, active = well fitted curve in the direction sought with a large enough effect; inconclusive = small, poorly fitted or top-dose-only effect, or another doubt; inactive = no such curve, though single readings can be large; an effect the other way counts as inactive or inconclusive.

SMILES | Six1-Eya2 inh | CtBP-E1A blk | TGFb inhibitor | ATXN viability | ATXN2 expr inh | HepG2 tox-1 | TGFb confirm | HepG2 tox-2 | CCL64 TGFb inh | TGFb COP inh
COc1cccc(-n2c(SCC(=O)Nc3cccc(Cl)c3)nc3c(oc4ccccc43)c2=O)c1 | / | / | ? | ? | 10.9% | 0.7% | / | / | / | /
CCC(=O)NC(c1ccco1)c1cc(Cl)c2cccnc2c1O (stereo not drawn) | -80.4* | -90.2* | ? | i | ? | -11.6% | -29.8% | -24.7% | 9.2µM* | 16.5%
CCOC(=O)C1=CC[C@@H](c2cccc(Br)c2)N(S(=O)(=O)c2ccc(F)cc2)[C@H]1c1cccc(Cl)c1 | 0.0 | 3.8 | / | / | / | / | / | / | / | /
CCc1cccc(C)c1NC(=O)C(CC)Sc1nc2ccncc2[nH]1 (stereo not drawn) | / | / | ? | i | 3.1% | -34.4% | / | / | / | /
CCCN(C(=O)c1coc(=O)c2ccccc12)c1ccccc1C | / | / | -21.0% | i | -15.5% | -8.7% | / | / | / | /
CNc1c(NC(=O)c2cc(OC)cc(OC)c2)c(=O)oc2ccccc12 | / | / | 3.9% | i | 15.3% | 0.6% | / | / | / | /
O=S(=O)(Nc1ccc2c(c1)OCCO2)c1ccc2oc3ccccc3c2c1 | -8.2 | -2.5 | 10µM* | i | -38.9% | -31.5% | 23.1µM* | ? | ? | 36.5%
Cc1ccccc1OCC(O)Cn1c(=N)n(Cc2ccccc2)c2ccccc21 (stereo not drawn) | 7.4 | 16.3 | 7.08µM* | 31.6µM* | ? | 7.94µM* | ? | ? | ? | -27.1%
C[C@@H]1CN([C@H](C)CO)C(=O)c2cc(NC(=O)Cc3ccccc3)ccc2O[C@H]1CN(C)Cc1ccc(Oc2ccccc2)cc1 | -13.4 | 8.6 | 11.2µM* | ? | ? | -25.5% | ? | ? | 16.4µM* | 82.9%
O=C(Nc1cccc(Cl)c1)Nc1csc([N+](=O)[O-])c1 | -5.1 | -0.5 | ? | ? | ? | 10µM* | 10.3µM* | 16.4µM* | 9.2µM* | 76.4%
Cc1ccc2nc(SCC(=O)Nc3cc(C(F)(F)F)ccc3N3CCOCC3)[nH]c2c1 | 7.8 | -3.9 | 10µM* | ? | -19.8% | -20.0% | 1.84µM* | -8.8% | 0.731µM* | -18.5%
COc1ccccc1C1CN(Cc2cccnc2)Cc2ccccc2O1 (stereo not drawn) | / | / | / | i | / | / | / | / | / | /
COc1ccc(-c2nc3c4ccccc4ccn3c2Cc2ccc(C)cc2)cc1OC | -19.1 | -12.6 | 12.6µM* | ? | 16.4% | -13.5% | 25.9µM* | -17.0% | 18.4µM* | 14.9%
CCCCC(=O)NC(c1cccc([N+](=O)[O-])c1)c1ccc2cccnc2c1O (stereo not drawn) | ? | / | ? | ? | / | 9.5% | 10.3µM* | 7.31µM* | ? | 9.6%
Cc1nc2c(o1)C(=O)c1ccccc1C2=Nc1ccccc1 | -3.3 | -3.6 | 1.26µM* | / | 28.2µM* | 1.41µM* | 3.66µM* | 4.11µM* | 5.8µM* | 4.11µM*
Cc1cccc(NCc2ccc(O)c3ncccc23)c1C | -73.7* | -89.3* | 11.2µM* | i | -26.5% | -11.6% | 10.3µM* | -23.2% | ? | 13.8%
Cc1cccc(N2CCN(C(=O)C3COc4ccccc4O3)CC2)c1C (stereo not drawn) | 1.1 | / | 11.2µM* | i | / | -37.0% | 16.4µM* | -16.1% | ? | -3.2%
O=C(O)CCCCC(CCSCc1ccccc1)SCc1ccccc1 (stereo not drawn) | / | / | / | / | 15.5% | / | / | / | / | /
C[C@H](CO)N1C[C@H](C)[C@@H](CN(C)C(=O)Nc2ccc(C(F)(F)F)cc2)Oc2ccc(NS(=O)(=O)c3ccccc3)cc2C1=O | 22.9 | 7.7 | 6.31µM* | ? | 0.0% | -16.3% | ? | 1.3% | ? | 0.8%
O=C(NCCN1CCCC1)c1ccc2c(c1)N(Cc1ccccc1)C(=O)c1ccccc1S2(=O)=O | -2.6 | -2.8 | -6.1% | i | -20.3% | -0.4% | / | / | / | /
CN1N=C(C(=O)N2CCOc3ccc(CN4CCCC(C(=O)c5cccnc5)C4)cc3C2)CCC1=O (stereo not drawn) | / | / | / | i | / | / | / | / | / | /
Cc1cc(C)cc(NC(=O)CN2C(=O)CCc3cc(S(=O)(=O)N4CCCCC4)ccc32)c1 | / | / | ? | i | -25.3% | -2.4% | / | / | / | /
